Screening results deposited in PubChem BioAssay by National Center for Advancing Translational Sciences (NCATS).
NS1 inh: blocks influenza NS1 protein function; Potency, µM (titrated, usually from 46.1 µM), without a hit: at the top dose activity, positive = more growth; hit rate 0.4% among 270,000; calls by dose curve; note: actives are rising curves; nearly all actives have a fitted effect of over 50% in size
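Compounds were scored for reversing the slow growth caused by influenza A NS1 in S. cerevisiae, measured by optical density at 600 nm. Assay medium contained 2% galactose at pH 6.0; NS1-free yeast of the same strain were the positive control.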
Pf growth 96h: P. falciparum growth inhibition at 96 hour, primary screen for plastid delayed-death inhibitors | P. falciparum luciferase reporter growth, 96 h | Potency, µM (titrated, usually from 28.7 µM), for the others: at the top dose activity change, negative = inhibition, usual class: inhibitors | hit rate 6.9% among 320,000; note: % is set by controls: 0 for no effect and ±100 for the full control effect
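Plates of compound plus infected erythrocytes (2% hematocrit, 0.05% parasitemia final) incubate 96 hours, 37 C, 5% CO2. Detection reagent added; reduced luminescence from the parasites' luciferase reporter flags inhibition.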
Pf growth 48h: P. falciparum growth inhibition at 48 hours (one generation); P. falciparum luciferase growth in erythrocytes, 48 h; Potency, µM (series often up to 28.7 µM), without a hit: top-dose activity change, negative = inhibition, most hits filed as inhibitors; hit rate 5.9% among 310,000; AID 504832; note: % is set by controls: 0 for no effect and ±100 for the full control effect
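Growth was read as firefly luciferase luminescence after a 48 h, 37 C, 5% CO2 exposure of compounds to reporter-bearing P. falciparum cultures (0.1% parasitemia, 2% hematocrit final) in Albumax-supplemented RPMI 1640.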
AMA1-RON2 inh: inhibitors of Plasmodium falciparum AMA1-RON2 interaction; AlphaScreen AMA1-biotinylated RON2 peptide binding; Potency, µM (titrated, usually from 58.2 µM), for inactives: top-dose activity change, negative = inhibition, usual class: inhibitors; hit rate 0.2% among 360,000; AID 720542;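 note: 0% = vehicle wells and -100% = peptide control; nearly all actives have a fitted effect of over 45% in size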
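AMA1 (3D7) with his tag at 25 nM final met compounds first, then biotinylated RON2 peptide at 25 nM; detection used donor plus acceptor beads, 10 µg/mL apiece, read by AlphaScreen after 30 min at room temperature.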
SARS PLP yeast: blocks SARS-CoV papain-like protease in a yeast assay; S. cerevisiae expressing SARS-CoV PLpro, growth rescue; AID 485353; hit rate 0.19% among 330,000; Potency, µM (top dose mostly 32.9 µM), without a hit: top-dose activity, positive = growth rescue, usual class: activators; calls by dose curve; note: 0% is about no effect; nearly all actives have a fitted effect of over 55% in size
HCV inh: inhibitors of hepatitis C virus infection; AID 651820; hit rate 3.4% among 340,000; Huh7.5.1 HCVcc-Cre infection, luciferase reporter, 44 h; Potency, µM (highest dose often 41.8 µM), for inactives: at the highest dose activity change, negative = inhibition, hits mostly inhibitors; note: % is set by controls: 0 for no effect and ±100 for the full control effect
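HCVcc-Cre virus at an moi near 0.5 was added right after compound to cells cultured 4 h from seeding (1,000 cells/well). Luciferase activity was determined 44 h later, 15 min after substrate addition at RT.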
* = called active by the depositor; ? = inconclusive; . = no result shown; [ ] = remark or other dose. Rows were chosen to be rich in hits. Some 12% of all compounds tested hit in one or more screens of this group. Unless noted, calls come from the whole dose curve; as a rule, active = well fitted curve in the direction sought with a large enough effect; inconclusive = small, poorly fitted or top-dose-only effect, or another doubt; inactive = no such curve, though single readings can be large; an effect the other way counts as inactive or inconclusive. Potency is the fitted concentration of half-maximal effect.

SMILES	NS1 inh	Pf growth 96h	Pf growth 48h	AMA1-RON2 inh	SARS PLP yeast	HCV inh
Cc1cc(F)ccc1N1CCC(N2CCN(C(C)C)C(CCO)C2)CC1 (centres undefined)	-8.7%	10.4µM*	-20.7%	-16.0%	-4.3%	?
CCN(CC)C(=O)Cn1cc(S(=O)(=O)CC(=O)Nc2ccc(F)cc2)c2ccccc21	.	.	.	-8.4%	.	-2.8%
O=C(c1ccc(N2CCN(C(=O)c3ccccc3Br)CC2)cc1)c1cccc(F)c1	-4.6%	9.28µM*	?	15.0%	0.7%	?
Cc1nnc(SCc2ccc(CSc3nnc(C)c(=O)[nH]3)cc2)[nH]c1=O	.	-2.0%	12.4%	-2.1%	5.3%	15.3%
COCCOc1cc(N(CC(=O)N(C)C)S(=O)(=O)c2ccccc2)c(Cl)cc1Cl	2.4%	11.7µM*	3.6%	-16.3%	1.0%	2.3%
Nc1nc(-c2ccccn2)nc(N)c1Cc1ccc(Cl)cc1Cl	.	1.31µM*	1.85µM*	-62.8%	22.5%	3.55µM*
Nc1ncnc2c1ncn2[C@@H]1O[C@H](CNCc2ccccc2OCC(=O)N2CCCCC2)[C@@H](O)[C@H]1O	.	.	.	-1.6%	6.8%	0.2%
COc1ccc(-c2c(C#N)c(SCC(=O)c3cc4ccccc4oc3=O)nc(C)c2C(=O)Nc2ccccc2)cc1	9.6%	11.7µM*	?	57.7%	-9.9%	?
O=C(NC(=S)N1CCCCCC1)c1ccccc1Cl	.	-11.6%	5.22µM*	54.9%	6.9%	-18.8%
C=CCN1C(=O)C(CC(=O)NCC)SC1=Nc1ccccc1CC (centres undefined)	4.1%	-19.7%	4.3%	-6.5%	2.5%	2.0%
O=C(c1ccccc1)c1c[nH]c(C(=O)NNc2ccccc2)c1	-0.1%	-10.6%	-13.7%	?	-1.6%	-11.4%
Cc1ccc(NC(=O)c2ccc(OC(F)(F)F)cc2)cc1S(=O)(=O)N(C)C	-1.3%	?	-28.8%	-8.6%	-20.9%	3.16µM*
CN1CCN(Cc2nc3ccccc3c(=O)n2Cc2nc(-c3ccc4ccccc4c3)cs2)CC1	10.2%	?	11.7µM*	-21.6%	-9.6%	11.2µM*
c1ccc(CN2CCN(c3nc(-c4ccccn4)nc4ccccc34)CC2)cc1	-55.6%	-99.0%	1.65µM*	-15.1%	6.0%	8.5%
O=C(Nc1cccc([N+](=O)[O-])c1)c1ccncc1	-0.6%	-18.6%	43.8%	3.6%	-6.4%	21.6%
COc1ccccc1-c1cn[nH]c1-c1ccc(OCC(=O)NN)cc1O	?	?	?	80.5%	1.4%	3.9%
COc1ccc(N2CCN(C(=O)c3ccc4c(=O)n(CCc5ccc(OC)c(OC)c5)c(=O)[nH]c4c3)CC2)cc1	.	47.0%	?	10.5%	-4.5%	11.2µM*
CCC(Sc1nc2sc(C(=O)OC)c(C)c2c(=O)n1N)C(=O)NCC1CCCO1 (centres undefined)	1.6%	4.65µM*	?	14.9%	6.4%	4.6%
Cc1ccc2[nH]c(=O)c(CN(CCCN(C)C)C(=O)Nc3ccc(Cl)cc3)cc2c1	-7.1%	.	-15.7%	2.5%	-2.8%	10µM*
Cc1ccc(C)c(N=Nc2nc3ccccc3n2C)c1	-148.1%	0.465µM*	0.522µM*	10.6µM*	-21.3%	14.1µM*
Nn1c(SCC(=O)Nc2ccc(N3CCOCC3)cc2)nnc1-c1cccc(F)c1	.	64.0%	94.4%	11.7%	-5.5%	21.0%
O=C(O)c1cc([N+](=O)[O-])c(NCCC2=CCCCC2)c([N+](=O)[O-])c1	.	-101.3%	-12.5%	-16.4%	0.2%	2.8%
COc1ccc(-c2csc(NC(=O)CSCc3c(C)noc3C)n2)c(OC)c1	.	10.4µM*	?	?	-7.8%	?
CCCOc1ccc(N2CC(C(=O)Nc3ccccc3C(=O)NCc3ccco3)CC2=O)cc1 (centres undefined)	-9.3%	15.8%	9.28µM*	-1.9%	-7.1%	?
CC(=O)N1CCN(S(=O)(=O)c2cccc(C(=O)NCc3ccc(F)cc3)c2)CC1	.	.	.	3.5%	1.3%	13.1%
SMILES	NS1 inh	Pf growth 96h	Pf growth 48h	AMA1-RON2 inh	SARS PLP yeast	HCV inh
CCc1ccc(CCC(=O)N2CCN(S(=O)(=O)c3sc(C(=O)O)c(C)c3C(=O)O)CC2)cc1	.	.	.	-9.5%[11.6 µM]	.	23.5%
c1ccc(SCc2cn(C[C@H]3CC[C@@H]([C@@H]4CC[C@H](Cn5cc(CSc6ccccc6)nn5)O4)O3)nn2)cc1	2.6%	14.7µM*	-15.4%	-8.3%	-4.8%	?
CC(C)(C)c1ccc(C(=O)NNc2cc(N3CCOCC3)nc(N3CCOCC3)n2)cc1	10.9%	-20.2%	11.7µM*	11.9%	-0.2%	?
COc1ccc(-c2nnc(SCC(=O)N3CCCC3)o2)cc1OC	12.1%	.	.	12.1%	.	1.5%
CCN1C(=O)/C(=C\N(C(C)=O)c2ccccc2)OC1=S	-16.2%	11.7µM*	31.9%	0.0%	-57.9%	?
O=C(NCc1ccc(F)cc1Cl)C1CCN(S(=O)(=O)N2CCCCC2)CC1	6.4%	3.29µM*	-18.1%	0.0%	-2.8%	-21.8%
Clc1ccc(CSC2=NCCN2)cc1Cl	0.0%	.	.	.	.	.
Cc1ccc(Cn2cc(CN3CC(N(C)C)CS3(=O)=O)nn2)cc1 (centres undefined)	.	.	.	-4.1%	.	.
O=C(COc1ccccc1[N+](=O)[O-])N/N=C/C=C/c1ccco1	-2.1%	131.7%	78.2%	11.8%	1.9%	-17.5%
CCN1CCc2c(C#N)c(NCc3ccccc3)nc(N(CC)CC)c2C1	-10.3%	0.928µM*	2.62µM*	-27.6%	-2.7%	?
CC(=O)c1ccc(-c2cccc(-c3nc4ccccn4c3NC3CCCCC3)c2)cc1	.	?	11.7µM*	-20.1%	6.1%	10µM*
O=C1C=C(c2cccc(CO)c2)C[C@@H](c2ccc(Cl)cc2)C1	.	0.465µM*	0.329µM*	7.4%	-0.4%	-0.5%
O=c1c2ccccc2c(C=Nc2cccc(S(=O)(=O)NC3=NCCCCC3)c2)c(O)n1Cc1ccccc1	12.0%	?	1.65µM*	-12.0%	0.1%	-23.1%
NNc1nncn1N	-3.5%	.	.	.	.	.
CC(C)(C)c1ccc(NC(=O)COc2ccc(-n3ccnc3)cc2)cc1	-48.2%	.	?	-13.6%	-16.1%	5.01µM*
O=C1C=C(c2cccc3c2Oc2ccccc2S3)C[C@@H](c2ccc(Cl)cc2)C1	.	?	?	-11.1%	6.4%	-11.4%
